# Assay results: PubChem BioAssay (NCI)
# Compounds without any hit were thinned out: in the full panel of roughly 83,000, 20% have a hit.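 Growth was measured after 48 h exposure to one concentration of compound in 96-well plates. Values under 10 count as active.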 A number with no mark means an inactive call. Calls of active or inactive are those of the source.
# Key:
# Experiment in all cases: NCI-60 one-dose screen, 48 h (100 = growth as untreated, 0 = no growth, -100 = all killed)
# Conditions in all cases: 10 µM unless noted
# RPMI-8226 leukemia = system: RPMI-8226 leukemia
# OVCAR-8 ovarian = system: OVCAR-8 ovarian
# OVCAR-5 ovarian = system: OVCAR-5 ovarian
# OVCAR-4 ovarian = system: OVCAR-4 ovarian
# SK-OV-3 ovarian = system: SK-OV-3 ovarian
# IGROV1 ovarian = system: IGROV1 ovarian
# OVCAR-3 ovarian = system: OVCAR-3 ovarian
# HS 578T breast = system: HS 578T breast
# NCI/ADR-RES ovarian = system: NCI/ADR-RES ovarian
# T-47D breast = system: T-47D breast
# BT-549 breast = system: BT-549 breast
# MDA-MB-435 melanoma = system: MDA-MB-435 melanoma
# SW-620 colon = system: SW-620 colon
# MCF7 breast = system: MCF7 breast
# HCT-116 colon = system: HCT-116 colon
# KM12 colon = system: KM12 colon
# HCC-2998 colon = system: HCC-2998 colon
SMILES,growth (RPMI-8226 leukemia),growth (OVCAR-8 ovarian),growth (OVCAR-5 ovarian),growth (OVCAR-4 ovarian),growth (SK-OV-3 ovarian),growth (IGROV1 ovarian),growth (OVCAR-3 ovarian),growth (HS 578T breast),growth (NCI/ADR-RES ovarian),growth (T-47D breast),growth (BT-549 breast),growth (MDA-MB-435 melanoma),growth (SW-620 colon),growth (MCF7 breast),growth (HCT-116 colon),growth (KM12 colon),growth (HCC-2998 colon)
O=C(CO[N+](=O)[O-])Nc1ccc(C(=O)/C=C/c2ccc3c(c2)OCO3)cc1,46.8%,75.8%,96.5%,96.1%,111%,48.3%,80.6%,103%,84.5%,83%,87.6%,62.6%,47.8%,26.2%,-5.9% (active),35.9%,–
Oc1cccc(Nc2nccc(-c3ccc4ccccc4c3)n2)c1,9.15% (active),29.4%,58.4%,86.5%,27.2%,41.7%,14.7%,13%,19.9%,47.6%,41.3%,-1.27% (active),31.3%,25.3%,20.6%,28.2%,52.2%
CC[C@H](Nc1cc(C)nc(N)n1)c1nc2cccc(NCc3ccc(C(=O)NO)cc3)c2c(=O)n1-c1ccccc1,-17.9% (active),–,32.3%,49.3%,29.8%,-4.45% (active),16.4%,32.1%,90.6%,18.7%,49.1%,-15% (active),-10.8% (active),24.7%,-18.7% (active),13.1%,19.9%
Cc1csc2ccc(Cl)cc12,–,–,102%,98.1%,96.5%,104%,111%,104%,103%,–,104%,103%,102%,–,106%,111%,109%
CN(C)CCOc1ccc(-c2nc3ccc(-c4nc5ccc(N6CCN(C)CC6)cc5[nH]4)cc3[nH]2)cc1,35.5%,63.6%,83%,68%,69.5%,90%,94.9%,76.4%,108%,–,74.2%,61.2%,66.3%,35.5%,48.3%,57.3%,99%
O=C1C=CC(Nc2ccccc2[N+](=O)[O-])C1Nc1ccccc1[N+](=O)[O-] (stereo not given),-17.4% (active),31%,12.3%,3.47% (active),109%,86%,-81.3% (active),32%,-26.8% (active),–,-58.7% (active),8.78% (active),-71.6% (active),–,-89.5% (active),58.3%,6.76% (active)
O=C1C(Cl)=C(Cl)C(=O)c2c1nc1n2CCCC1,99.3%,100%,116%,117%,90.8%,104%,82.5%,105%,–,48.3%,95.5%,115%,81.6%,70%,84.1%,80.5%,52.5%
O=C(NC(Cc1ccccc1)C(=O)CCl)OCc1ccccc1 (stereo not given),9.51% (active),–,92.3%,62.7%,87.8%,87.7%,76%,99.5%,75.1%,70.7%,41.4%,16.1%,48.4%,29%,45.9%,89.1%,97.1%
CC[C@H](Nc1nc(N)nc(C)c1C#N)c1nc2cccc(NCc3ccc(C(=O)NO)cc3)c2c(=O)n1-c1ccccc1,4.78% (active),-25.7% (active),16.8%,15.5%,-12% (active),-50.5% (active),0.5% (active),-8.46% (active),74.7%,–,20.9%,-1.57% (active),-16.4% (active),5.7% (active),-50.5% (active),0.659% (active),28.3%
O=C(CNC1C2CC3CC(C2)CC1C3)Sc1nnc2sc3ccccc3n12 (stereo not given),–,106%,100%,87.6%,94.2%,104%,98.2%,89.5%,99.2%,87.2%,98%,101%,94.8%,–,93.6%,101%,113%
CCOC(=O)C12CCCC1=CC(=O)CC2 (stereo not given),98.5%,96.5%,96.3%,112%,102%,103%,116%,98.2%,104%,–,110%,112%,109%,101%,105%,106%,–
CC/C(=C(\c1ccccc1)c1ccc(OCCNC)cc1)c1ccccc1,-40.9% (active),-49.6% (active),-85.2% (active),-67.1% (active),-53.8% (active),-93% (active),-92.1% (active),-55.6% (active),-87.3% (active),–,-91.2% (active),-93.8% (active),-57.6% (active),-95.8% (active),-96% (active),-77.7% (active),-99.7% (active)
O=C1NC(=O)C(CC(=O)n2c(-c3ccccc3)nc3ccccc32)C(=O)N1,101%,101%,103%,103%,98.3%,93.3%,106%,102%,103%,93.5%,101%,106%,104%,92.4%,104%,101%,–
O=C(/C=C\c1ccc2ccccc2n1)c1cc(Cl)ccc1O,–,63.6%,81.3%,73.6%,111%,86.1%,43.5%,95.1%,60.4%,28.3%,71.5%,51.8%,29%,27.9%,48.6%,74.2%,84.4%
Cc1cc2c(cc1C)NC1=C(N2)OC(c2c3ccccc3cc3ccccc23)C1=O (stereo not given),30.6%,–,13.9%,75.5%,52%,17.4%,23.3%,32.5%,-41.7% (active),–,0.106% (active),-7.13% (active),19.3%,5.73% (active),-5.82% (active),9.94% (active),7.57% (active)
CCN1CCN(Cc2ccc(NC(=O)Nc3nc4ccc(Oc5ccnc(C(=O)NC)c5)cc4s3)cc2C(F)(F)F)CC1,-22.9% (active),-18.6% (active),-40.6% (active),-64.1% (active),-2.46% (active),-12.2% (active),-74.1% (active),-38.6% (active),-12.7% (active),–,-69.1% (active),-36.5% (active),-52.7% (active),-39.3% (active),-66.1% (active),-61.6% (active),-33.6% (active)
NC(N)=Nc1ccc(S(=O)(=O)O)cc1,101%,107%,99.7%,95.5%,96.7%,121%,129%,105%,93.6%,114%,119%,106%,103%,102%,107%,116%,–
COc1ccc(-c2cc(-c3cccnc3)nc3sc4c(=O)n(-c5ccc(C)cc5)nnc4c23)cc1OC,–,105%,90%,109%,95%,99.6%,107%,93.9%,102%,99.3%,–,99.3%,94.4%,99.7%,95%,103%,109%
COc1ccc(-c2c3c(nc4n[nH]c(-c5ccc(Cl)cc5)c24)-c2ccccc2C(=O)C3=O)cc1,–,3.87% (active),51.5%,23%,42.5%,–,-17.2% (active),7.1% (active),-3.63% (active),17%,–,-86.2% (active),-66.1% (active),1.77% (active),-44.5% (active),-20.6% (active),-25.5% (active)
